5 compounds from PubChem BioAssay can be followed below.

The structures appear in SMILES notation. Calls of active or inactive are those of the source. Unless noted, the rule behind the calls is not given here.

The nature of assay [1]: anti-His antibody binders, primary screen, artefact control for SMM control protein annotation, biochemical, small-molecule microarray, 635 nm fluorescence (AID 1128).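 Note: score merges feature fluorescence with signal-to-noise for each printed compound spot.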 The note with it: anti-His Alexa647 antibody binding, higher = more signal.
Assay [2] relates to Human papillomavirus type 1a E7 protein (residues 1-88). Kind of assay: HPV1a E7 small-molecule binders, primary screen, biochemical, small-molecule microarray, residues 1-88, 635 nm (AID 1129). To be noted: small-molecule microarray binding, fluorescence 635 nm; higher = more signal.
Assay [3] concerns the target Focal adhesion kinase 1 (Homo sapiens) (UniProt Q05397). Kind of assay: small-molecule microarray binders of FAK, primary screen, biochemical, 635/667 nm fluorescence, BSA, DTT (AID 1130).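 Note: composite of spot emission at 667 nm and signal to noise over triplicate slides.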 The note with it: PTK2 binding, 635 nm fluorescence, higher = more signal.
The test system of assay [4] is Fibrinogen (Alexa647-labelled). Kind of assay: fibrinogen binders on compound microarrays, profiling panel, artefact control for SMM control-protein annotation, biochemical, small-molecule microarray, 635/667 nm fluorescence (AID 1131).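 Note: z-score merges 667 nm fluorescence with per-spot signal-to-noise over triplicate slides.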 To be noted: fibrinogen-A647 binding fluorescence, higher = more signal.
Assay [5] addresses Follistatin (Homo sapiens) (UniProt P19883). Kind of assay: follistatin binders on small-molecule microarrays, primary screen, biochemical, small-molecule microarray, 635/667 nm fluorescence (AID 1132). The note with it: FST binding, 635 nm fluorescence, higher = more signal.
The target of assay [6] is Fibroblast growth factor 2 (Homo sapiens) (UniProt P09038). In words: FGF2 binders on small-molecule microarrays, primary screen, biochemical, small-molecule microarray, 635/667 nm fluorescence (AID 1133). To be noted: small-molecule microarray binding, FGF2, fluorescence 635/667; higher = more signal.
Sequence of Fibroblast growth factor 2 (Homo sapiens) (P09038 whole entry, looked up): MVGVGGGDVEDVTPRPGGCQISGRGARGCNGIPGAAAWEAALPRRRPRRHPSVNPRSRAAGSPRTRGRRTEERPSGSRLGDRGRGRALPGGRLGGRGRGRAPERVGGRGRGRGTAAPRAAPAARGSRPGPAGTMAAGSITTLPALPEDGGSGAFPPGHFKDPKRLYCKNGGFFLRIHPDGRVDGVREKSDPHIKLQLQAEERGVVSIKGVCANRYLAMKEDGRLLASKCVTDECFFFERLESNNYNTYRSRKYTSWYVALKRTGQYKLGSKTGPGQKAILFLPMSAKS
Assay [7] in a line: mitochondrial membrane potential change in A549 cells, profiling panel, cell-based, JC-1 fluorescence, basal, 24 h, 100 nL (AID 1138).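 Note: A549 lung adenocarcinoma cells under basal conditions with no added stimulus; test concentration not given here.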 To be noted: higher = more signal.
Another assay relates to Lefty1. Kind of assay: Lefty1 binders on small-molecule microarrays, primary screen, biochemical, small-molecule microarray, 635/667 nm fluorescence (AID 1139). The note with it: small-molecule microarray binding, fluorescence 635/667; higher = more signal.
For assay [8], the system named is wheat germ agglutinin (Triticum aestivum), Alexa647-labelled. In words: wheat germ agglutinin binders on compound microarrays, profiling panel, artefact control for SMM control-protein annotation, biochemical, small-molecule microarray, 635/667 nm fluorescence (AID 1140).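 Note: score merges 667 nm feature emission with signal to noise over triplicate slides.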 The note with it: WGA-A647 binding, 635 nm fluorescence, higher = more signal.
Assay [9] deals with Luciferin 4-monooxygenase (Photinus pyralis) (UniProt P08659). In words: firefly luciferase enzyme inhibitors, primary screen, biochemical, luminescence, purified enzyme, 2006 set (AID 1141).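 Note: cell-free assay with purified firefly luciferase at 100 ng per well in PBS; test concentration not given here.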 To be noted: SteadyGlo luminescence, 30 min, higher = more signal, called active from +8 up or from −8 down.
Sequence of Luciferin 4-monooxygenase (Photinus pyralis) (P08659 whole entry, looked up): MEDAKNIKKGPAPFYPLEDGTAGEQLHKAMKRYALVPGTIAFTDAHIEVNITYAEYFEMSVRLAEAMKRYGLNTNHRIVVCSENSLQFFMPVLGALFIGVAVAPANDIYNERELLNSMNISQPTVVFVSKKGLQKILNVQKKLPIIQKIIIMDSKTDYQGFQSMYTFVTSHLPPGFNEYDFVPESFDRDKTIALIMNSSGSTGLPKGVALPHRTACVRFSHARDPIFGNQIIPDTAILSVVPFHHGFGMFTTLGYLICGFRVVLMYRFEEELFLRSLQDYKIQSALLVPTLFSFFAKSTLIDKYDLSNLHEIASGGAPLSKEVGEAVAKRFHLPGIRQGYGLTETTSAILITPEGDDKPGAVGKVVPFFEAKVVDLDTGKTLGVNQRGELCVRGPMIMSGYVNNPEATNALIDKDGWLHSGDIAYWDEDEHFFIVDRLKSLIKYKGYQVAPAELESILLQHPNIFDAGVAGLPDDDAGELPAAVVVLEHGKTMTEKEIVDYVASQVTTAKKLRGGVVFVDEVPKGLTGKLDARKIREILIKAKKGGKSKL
Assay [10] has as its system Wnt5a (protein binding on small-molecule microarray). In words: Wnt5a binders on small-molecule microarray, primary screen, biophysical, 635/667 nm fluorescence (AID 1142).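 Note: fluorescence read at 667 nm with signal to noise per printed feature.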 The note with it: 635 nm fluorescence, higher = more signal.
Assay [11] in a line: cell viability in Huh7 cells, primary screen, cytotoxicity control for HCV replication inhibitor project, CellTiter-Glo luminescence, basal, 48 h (AID 1143).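 Note: Huh7 hepatoma cells carrying a hepatitis C replication reporter with no stimulus; test concentration not given here.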 The note with it: Huh7 HCV replicon, higher = more signal, called active from +8 up or from −8 down.
Assay [12] in a line: P. aeruginosa biofilm formation inhibitors, primary screen, PAO1 strain, BacTiter-Glo luminescence, LB-PBS (AID 1144). The note with it: 12 h, higher = more signal.
A short description of assay [13]: CREB reporter modulators without forskolin, primary screen, cell-based, PC12, CRE-LacZ reporter, unstimulated (AID 1145). The note with it: no forskolin, luminescence, 4.5 h, higher = more signal, called active from +8 up or from −8 down.
Assay [14] in a line: CREB reporter modulators under forskolin, primary screen, cell-based, PC12, CRE-LacZ reporter, forskolin-stimulated (AID 1146).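 Note: PC12 cells with 6xCRE LacZ reporter stimulated by forskolin 10 µM; beta-galactosidase reporter signal reflecting CREB driven transcription.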 To be noted: luminescence, 4.5 h, higher = more signal, called active from +8 up or from −8 down.
Assay [15] concerns the target Streptavidin (Streptomyces avidinii) (UniProt P22629). In words: streptavidin binders on small-molecule microarray, primary screen, artefact control for SMM compound annotation, biophysical, 635/667 nm fluorescence (AID 1147).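 Note: signal reflects streptavidin binding to arrayed compounds as a control protein.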 The note with it: streptavidin binding, higher = more signal.
The nature of assay [16]: small-molecule binders of probe aInhba, primary screen, biochemical, small-molecule microarray, 635/667 nm fluorescence (AID 1148).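 Note: score merges 667nm spot fluorescence with signal-to-noise for antibody binding to printed compounds.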 To be noted: higher = more signal.
Assay [17] concerns the target Torsin-1A (Homo sapiens) (UniProt O14656). In words: torsin A binders from cell lysate, primary screen, small-molecule microarray, wild-type, 635/667 nm (AID 1149). To be noted: COS7 hTOR1A-WT lysate, 635 nm fluorescence, higher = more signal.
Assay [18] shares this target. In words: small-molecule binders of mutant TOR1A in lysate, primary screen, cell lysate, small-molecule microarray, COS7 lysate, 635/667 nm fluorescence (AID 1150).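 Note: score pools 667 nm emission and signal to noise measuring lysate protein binding.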 To be noted: COS7 hTOR1A mutant lysate, 635 nm fluorescence, higher = more signal.
The test system of assay [19] is Sonic hedgehog protein (Shh). In words: small-molecule binders of Shh protein, primary screen, biochemical, small-molecule microarray, 635/667 nm fluorescence (AID 1151).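 Note: Shh protein binding to compounds spotted on small-molecule microarray slides; score combines spot fluorescence intensity with signal-to-noise across triplicate slides.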 To be noted: small-molecule microarray binding, 635 nm fluorescence; higher = more signal.

Sequence of Torsin-1A (Homo sapiens) (O14656 whole entry, looked up): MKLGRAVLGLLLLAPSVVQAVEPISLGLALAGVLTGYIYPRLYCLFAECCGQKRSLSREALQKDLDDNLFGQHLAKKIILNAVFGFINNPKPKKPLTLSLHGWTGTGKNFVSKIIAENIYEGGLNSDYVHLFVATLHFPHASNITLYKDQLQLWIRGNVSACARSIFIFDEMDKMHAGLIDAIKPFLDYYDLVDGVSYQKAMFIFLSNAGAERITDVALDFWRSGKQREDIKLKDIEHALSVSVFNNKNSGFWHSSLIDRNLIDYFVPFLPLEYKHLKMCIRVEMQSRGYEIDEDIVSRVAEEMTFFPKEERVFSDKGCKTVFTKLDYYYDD
Sequence of Follistatin (Homo sapiens) (P19883 whole entry, looked up): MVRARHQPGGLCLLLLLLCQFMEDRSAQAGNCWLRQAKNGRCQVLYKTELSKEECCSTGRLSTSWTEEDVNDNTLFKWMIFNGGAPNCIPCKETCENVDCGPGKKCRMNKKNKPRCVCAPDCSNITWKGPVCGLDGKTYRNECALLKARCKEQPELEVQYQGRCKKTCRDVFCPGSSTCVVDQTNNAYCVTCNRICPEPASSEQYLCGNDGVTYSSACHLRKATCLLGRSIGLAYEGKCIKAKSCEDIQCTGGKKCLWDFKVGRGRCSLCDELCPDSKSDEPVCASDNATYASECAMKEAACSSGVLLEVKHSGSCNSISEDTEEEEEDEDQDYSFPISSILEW
Sequence of Streptavidin (Streptomyces avidinii) (P22629 whole entry, looked up): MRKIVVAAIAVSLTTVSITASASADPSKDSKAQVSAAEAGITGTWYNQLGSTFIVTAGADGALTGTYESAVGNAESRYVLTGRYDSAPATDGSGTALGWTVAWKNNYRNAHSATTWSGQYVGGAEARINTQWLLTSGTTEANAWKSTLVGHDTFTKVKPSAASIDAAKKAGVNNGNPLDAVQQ
Sequence of Focal adhesion kinase 1 (Homo sapiens) (Q05397 whole entry, looked up): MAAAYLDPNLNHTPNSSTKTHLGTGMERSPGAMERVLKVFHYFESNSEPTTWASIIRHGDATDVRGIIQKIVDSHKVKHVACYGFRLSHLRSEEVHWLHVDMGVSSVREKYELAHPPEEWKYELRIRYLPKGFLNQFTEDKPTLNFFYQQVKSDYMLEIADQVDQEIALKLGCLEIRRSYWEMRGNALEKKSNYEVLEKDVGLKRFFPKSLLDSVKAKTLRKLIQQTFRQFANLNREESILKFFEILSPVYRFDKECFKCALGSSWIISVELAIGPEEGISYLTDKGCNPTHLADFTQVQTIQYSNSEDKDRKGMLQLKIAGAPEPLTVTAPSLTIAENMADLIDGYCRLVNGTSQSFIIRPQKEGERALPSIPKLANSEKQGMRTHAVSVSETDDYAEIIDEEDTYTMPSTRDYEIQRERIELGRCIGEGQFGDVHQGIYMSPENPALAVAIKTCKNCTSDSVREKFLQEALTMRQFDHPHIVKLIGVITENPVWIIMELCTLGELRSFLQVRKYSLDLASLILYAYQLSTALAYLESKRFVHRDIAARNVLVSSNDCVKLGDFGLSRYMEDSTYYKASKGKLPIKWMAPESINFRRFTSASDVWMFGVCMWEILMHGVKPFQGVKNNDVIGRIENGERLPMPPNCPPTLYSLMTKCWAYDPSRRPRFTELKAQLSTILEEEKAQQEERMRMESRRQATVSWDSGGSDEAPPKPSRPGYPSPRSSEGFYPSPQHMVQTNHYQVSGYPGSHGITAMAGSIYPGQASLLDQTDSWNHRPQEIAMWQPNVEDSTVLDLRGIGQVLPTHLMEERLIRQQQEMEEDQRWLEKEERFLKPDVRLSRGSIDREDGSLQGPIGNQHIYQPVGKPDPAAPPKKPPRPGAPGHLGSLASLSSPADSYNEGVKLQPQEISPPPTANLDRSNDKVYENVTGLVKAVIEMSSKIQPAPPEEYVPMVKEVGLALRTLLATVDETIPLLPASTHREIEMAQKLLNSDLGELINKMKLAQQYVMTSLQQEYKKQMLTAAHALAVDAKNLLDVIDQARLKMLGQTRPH

For `CC(C)OC(=O)C=C1C[C@@H](c2ccccc2C(F)(F)F)O[C@@H](c2ccccc2C(F)(F)F)O1`, the composite z-score is 0.209 in assay [1]; 0.737 in [2]; 0.554 in [3]; 0.183 in assay [4]; -0.0154 in assay [5]; 0.179 in [6]. Moreover, the composite z-score in the assay on Lefty1 was 0.109; in assay [8] it was 0.127; in assay [10], 0.0503; in [15], 0.215; in [16], -0.176; with Torsin-1A (Homo sapiens) [17], 0.217. Besides, the composite z-score with Torsin-1A (Homo sapiens) [18] came out at 0.202; in assay [19] it was 0.245. Moreover, the z-score in assay [7] is 1.81; in assay [9], 0.464 (inactive); in [11], -4.32 (inactive); in [12] it was -0.0124 (inactive); in assay [13] it was 0.0798 (inactive); in [14], 1.22 (inactive).
With `NC(=O)[C@@H]1[C@H]2C(=O)O[C@H](c3ccccc3)[C@H](c3ccccc3)N2[C@H](c2ccc(O)cc2)[C@@]12C(=O)Nc1ccc(C#CC3(O)CCCCCC3)cc12`, the composite z-score was 0.6 in [1]; -0.239 in assay [2]; -0.205 in assay [3]; -0.819 in assay [4]; -0.0584 in assay [5]; -0.384 in assay [6]. Moreover, the composite z-score in the assay on Lefty1 is -0.502; in assay [8], -0.0999; in assay [10], -0.277; in assay [15] it was -1.08; in assay [16], -0.148; with Torsin-1A (Homo sapiens) [17] it was 0.398. The composite z-score with Torsin-1A (Homo sapiens) [18] is 1.1; in assay [19], -0.323. In addition, the z-score in assay [7] was -1.06; in assay [9], -0.869 (inactive); in assay [11] it was -0.0907 (inactive); in assay [12], -0.269 (inactive); in [13], 0.568 (inactive); in [14], -0.301 (inactive).
In the case of `COC(=O)[C@@]1(Cc2ccc(F)cc2)[C@H]2c3cc(C(=O)N(C)C)n(Cc4nc5ccccc5[nH]4)c3C[C@H]2CN1C(=O)c1ccccc1`, the composite z-score in [1] is 1.11; in [2], 1.28; in assay [3], 0.187; in assay [4] it was 0.843; in [5], 0.526; in assay [6], -0.634. Further, the composite z-score was -0.0816 with Lefty1; 0.488 in assay [8]; 0.507 in assay [10]; 0.711 in [15]; 0.348 in [16]; -0.806 in the assay with Torsin-1A (Homo sapiens) [17]. Also, the figures for the composite z-score (in the assay with Torsin-1A (Homo sapiens) [18]; in assay [19]) were 0.484 and -0.586, respectively. Also, the z-score in assay [7] was -0.0117; in assay [9], -0.625 (inactive); in assay [11], -0.574 (inactive); in assay [12], 0.528 (inactive); in assay [13] it was 1.53 (inactive); in assay [14], 0.678 (inactive).
As to `C#CCN(CC=C(C)C)[C@H](CO)c1ccccc1`, the composite z-score in [1] was -0.237; in assay [2], 0.729; in assay [3], -0.122; in [4], -0.0376; in assay [5], 0.391; in assay [6] it was 0.295. The composite z-score with Lefty1 is -0.0431; in assay [8] it was -0.196; in assay [10], -0.0366; in assay [15] it was 0.0089; in [16] it was -0.0719; with Torsin-1A (Homo sapiens) [17], 0.247. In addition, the composite z-score with Torsin-1A (Homo sapiens) [18] came out at 1.08; in [19], 0.0568. Also, the z-score was -1.47 in assay [7]; 0.648 (inactive) in [9]; -4.16 (inactive) in assay [11]; -0.215 (inactive) in assay [12]; -0.153 (inactive) in [13]; 0.979 (inactive) in assay [14].
Consider `COc1ccc(CCN2C(=O)[C@@]3(Cc4ccccc42)c2ccccc2C(=O)N(Cc2ccccc2C(F)(F)F)[C@H]3c2ccc(CO)cc2)cc1`, for which the composite z-score in assay [1] is 0.752; in [2] it was -0.175; in assay [3], -0.324; in assay [4] it was 0.732; in assay [5], 1.12; in assay [6] it was 0.83. The composite z-score in the assay with Lefty1 was 0.541; in [8] it was 0.461; in assay [10], 0.268; in [15], -0.228; in assay [16], -0.208; in the assay with Torsin-1A (Homo sapiens) [17], 0.208. In addition, the figures for the composite z-score (with Torsin-1A (Homo sapiens) [18]; in assay [19]) were 0.087 and 1.9, respectively. Also, the z-score in assay [7] is -0.963; in assay [9], 0.642 (inactive); in assay [11], -4.12 (inactive); in [12] it was -1.41 (inactive); in assay [13], -0.554 (inactive); in assay [14], -0.361 (inactive).
